The values that follow come from PubChem BioAssay (NCATS).

Experiment [1] can be described thus: Counterscreen for APE1 Inhibitors: Fluorescent Dye Displacement Validation Assay (AID 1707). In short, it runs like this: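 Reaction mixture of 250 nM Thiazole Orange and 50 nM double-stranded abasic-site DNA was dispensed, compounds were pin-transferred, and fluorescence was read at endpoint (480 nm ex, 540 nm em). Reduced fluorescence indicated dye displacement by DNA binding.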

The nature of experiment [2]: qHTS for differential inhibitors of proliferation of Plasmodium falciparum line 7G8 (AID 1815).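 Note: potency is the fitted concentration of half-maximal effect; parasite growth measured after three days of incubation.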
Experiment [3] can be described thus: qHTS for differential inhibitors of proliferation of Plasmodium falciparum line GB4 (AID 1816).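 Note: potency is the fitted concentration of half-maximal effect; parasite growth measured after 72 h incubation.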 Particulars: Potency: Plasmodium falciparum GB4 proliferation inhibition.
Experiment [4] can be described thus: qHTS for differential inhibitors of proliferation of Plasmodium falciparum line 3D7 (AID 1876). Note: potency is the fitted concentration of half-maximal effect.
A short description of experiment [5]: qHTS for differential inhibitors of proliferation of Plasmodium falciparum line Dd2 (AID 1882). Note: series mostly up to about 29 µM; nearly all actives have a fitted effect of over 65% in size. Particulars: Potency: Plasmodium falciparum Dd2 proliferation inhibition. In short, it runs like this: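 SYBR Green DNA fluorescence (ex 485, em 535 nm) after overnight lysis quantifies parasite growth; compound exposure lasted 72 h at 37 C on infected red cells at 2.5% hematocrit, 0.3% parasitemia (final). Artemisinin 0.29 uM and vehicle wells define normalization.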

Experiment [6] is described as follows: qHTS for differential inhibitors of proliferation of Plasmodium falciparum line W2 (AID 1883).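 Note: potency is the fitted concentration of half-maximal effect; parasites grown with compound for 72 h before lysis and staining.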 The note with it: Potency: Plasmodium falciparum W2 proliferation inhibition.
Experiment [7] in a line: qHTS Assay for Modulators of Human Peripheral Myelin Protein 22 (PMP22) Expression/Activity (AID 1967; active = well fitted curve in the direction sought with a large enough effect in the signal ratio; the % refers to the signal ratio). A digest of the protocol: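 Quantitative HTS in a mouse Schwann cell line expressing dual click beetle luciferases: Pmp22 promoter (green) and control EF-alpha promoter (red). After 24h treatment, corrected green/red signal ratio gave %Activity relative to untreated cells.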

The target in experiment [8] is Ferritin light chain (Equus caballus) (UniProt P02791). Nature of the experiment: qHTS Validation Assay for Identification of Novel General Anesthetics (AID 2323). Note: series mostly up to about 77 µM. In short, it runs like this:
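Apoferritin from horse spleen (10 uM) was mixed with 1-aminoanthracene at 50% saturation in PBS, then compounds were added. After 10 min at room temperature, fluorescence was read (ex 380 nm, em 535 nm) and normalized to free-probe and complex controls.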

The target in experiment [9] is ATP-dependent DNA helicase Q1 (Homo sapiens) (UniProt P46063). Nature of the experiment: qHTS Validation Assay for Inhibitors of RecQ-Like Dna Helicase 1 (RECQ1) (AID 2353). A digest of the protocol: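 RECQ1T1 50 nM; forked duplex (20 bp + 30-nt ss tails) 200 nM, ATP 2 mM final; pH 8.0, 2 mM MgCl2, 2.5 ug/ml poly(dI-dC); 15 min compound preincubation; discontinuous kinetic read over 2 h at RT.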

In experiment [10] the target is RecQ-like DNA helicase BLM (Homo sapiens) (UniProt P54132). Nature of the experiment: qHTS Validation Assay for Inhibitors of Bloom's syndrome helicase (BLM) (AID 2364). In short, it runs like this:
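BLM 50 nM in 25 mM Tris-HCl pH 8.0, 5 mM NaCl, 2 mM MgCl2, 1 mM DTT, 0.01% Tween-20, 2.5 ug/ml poly(dI-dC); 15 min cpd preinc, RT. Start: 200 nM forked DNA + 2 mM ATP (final). TAMRA read, 2 reads 2 h apart.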

The nature of experiment [11]: Validation screen for small molecules that induce DNA re-replication in MCF 10A normal breast cells (AID 463097). Note: nearly all actives have a fitted effect of over 60% in size. In short, it runs like this: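 DNA re-replication was detected as a rise in nuclei with elevated Hoechst fluorescence after a 48 hr compound exposure of MCF 10A cells at 37 C.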
In experiment [12] the target is Thyrotropin receptor (Homo sapiens) (UniProt P16473). Nature of the experiment: qHTS Assay for Antagonists of the Thyroid Stimulating Hormone Receptor (AID 488980). Note: series mostly up to about 58 µM. A digest of the protocol: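 Cells expressing human TSHR (HEK293) are dispensed in HBSS/HEPES containing 70 uM RO 20-1724, compound is added, then TSH at EC80 (4 nM final). Antibody in lysis buffer follows, 30 minutes at room temperature before HTRF detection.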

In experiment [13] the target is Galactokinase (Homo sapiens) (UniProt P51570). Nature of the experiment: qHTS Validation Assay for Inhibitors of Human Galactokinase (GALK) (AID 493189). In short, it runs like this: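 Compounds were pin-transferred into ATP buffer, then GALK-galactose mix was added (final 5 nM enzyme, 100 uM galactose, 35 uM ATP). After 1 h at room temperature, remaining ATP was measured luminescently.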

Experiment [14] in a line: Validation screen for small molecules that induce DNA re-replication in SW480 colon adenocarcinoma cells (AID 504364). A digest of the protocol: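 Image-based DNA content read-out: Hoechst stain 40 min, total nuclear fluorescence intensity (ex 405 nm, em 500-530 nm) after 48 h compound exposure of 250 SW480 cells/well at 37 C, 5% CO2, versus DMSO vehicle.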

A number with no mark means an inactive call. Records with an inconclusive call do not appear. Active and inactive are the calls of the source. Unless noted, calls come from the whole dose curve; as a rule, active = well fitted curve in the direction sought with a large enough effect; inconclusive = small, poorly fitted or top-dose-only effect, or another doubt; inactive = no such curve, though single readings can be large; an effect the other way counts as inactive or inconclusive.

Chain of Galactokinase (Homo sapiens) (P51570 whole entry, looked up): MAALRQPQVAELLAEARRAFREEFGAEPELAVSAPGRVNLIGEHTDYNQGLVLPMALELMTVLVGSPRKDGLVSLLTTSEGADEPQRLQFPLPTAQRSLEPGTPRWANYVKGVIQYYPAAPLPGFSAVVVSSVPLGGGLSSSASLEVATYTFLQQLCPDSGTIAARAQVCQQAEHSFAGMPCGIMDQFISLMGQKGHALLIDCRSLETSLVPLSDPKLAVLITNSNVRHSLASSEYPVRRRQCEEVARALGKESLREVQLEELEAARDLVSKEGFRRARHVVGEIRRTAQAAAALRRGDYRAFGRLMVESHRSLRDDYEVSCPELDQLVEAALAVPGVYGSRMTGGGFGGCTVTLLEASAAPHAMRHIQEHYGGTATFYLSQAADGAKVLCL
Chain of ATP-dependent DNA helicase Q1 (Homo sapiens) (P46063 whole entry, looked up): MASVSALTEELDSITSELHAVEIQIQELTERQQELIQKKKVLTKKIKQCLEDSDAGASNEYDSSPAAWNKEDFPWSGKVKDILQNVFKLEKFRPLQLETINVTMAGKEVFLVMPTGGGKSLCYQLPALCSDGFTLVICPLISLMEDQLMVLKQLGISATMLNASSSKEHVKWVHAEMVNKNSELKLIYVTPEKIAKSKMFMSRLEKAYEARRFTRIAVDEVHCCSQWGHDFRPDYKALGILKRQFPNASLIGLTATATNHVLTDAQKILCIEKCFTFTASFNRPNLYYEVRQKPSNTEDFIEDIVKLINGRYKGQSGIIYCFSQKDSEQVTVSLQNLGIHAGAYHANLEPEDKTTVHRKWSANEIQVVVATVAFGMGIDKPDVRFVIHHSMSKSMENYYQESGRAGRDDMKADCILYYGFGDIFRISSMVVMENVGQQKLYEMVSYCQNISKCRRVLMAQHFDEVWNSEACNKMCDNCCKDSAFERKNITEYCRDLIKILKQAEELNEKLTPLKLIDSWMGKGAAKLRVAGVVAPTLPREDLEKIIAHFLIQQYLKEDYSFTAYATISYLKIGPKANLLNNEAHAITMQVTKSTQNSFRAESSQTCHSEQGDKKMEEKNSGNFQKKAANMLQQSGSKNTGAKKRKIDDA
Chain of RecQ-like DNA helicase BLM (Homo sapiens) (P54132 whole entry, looked up): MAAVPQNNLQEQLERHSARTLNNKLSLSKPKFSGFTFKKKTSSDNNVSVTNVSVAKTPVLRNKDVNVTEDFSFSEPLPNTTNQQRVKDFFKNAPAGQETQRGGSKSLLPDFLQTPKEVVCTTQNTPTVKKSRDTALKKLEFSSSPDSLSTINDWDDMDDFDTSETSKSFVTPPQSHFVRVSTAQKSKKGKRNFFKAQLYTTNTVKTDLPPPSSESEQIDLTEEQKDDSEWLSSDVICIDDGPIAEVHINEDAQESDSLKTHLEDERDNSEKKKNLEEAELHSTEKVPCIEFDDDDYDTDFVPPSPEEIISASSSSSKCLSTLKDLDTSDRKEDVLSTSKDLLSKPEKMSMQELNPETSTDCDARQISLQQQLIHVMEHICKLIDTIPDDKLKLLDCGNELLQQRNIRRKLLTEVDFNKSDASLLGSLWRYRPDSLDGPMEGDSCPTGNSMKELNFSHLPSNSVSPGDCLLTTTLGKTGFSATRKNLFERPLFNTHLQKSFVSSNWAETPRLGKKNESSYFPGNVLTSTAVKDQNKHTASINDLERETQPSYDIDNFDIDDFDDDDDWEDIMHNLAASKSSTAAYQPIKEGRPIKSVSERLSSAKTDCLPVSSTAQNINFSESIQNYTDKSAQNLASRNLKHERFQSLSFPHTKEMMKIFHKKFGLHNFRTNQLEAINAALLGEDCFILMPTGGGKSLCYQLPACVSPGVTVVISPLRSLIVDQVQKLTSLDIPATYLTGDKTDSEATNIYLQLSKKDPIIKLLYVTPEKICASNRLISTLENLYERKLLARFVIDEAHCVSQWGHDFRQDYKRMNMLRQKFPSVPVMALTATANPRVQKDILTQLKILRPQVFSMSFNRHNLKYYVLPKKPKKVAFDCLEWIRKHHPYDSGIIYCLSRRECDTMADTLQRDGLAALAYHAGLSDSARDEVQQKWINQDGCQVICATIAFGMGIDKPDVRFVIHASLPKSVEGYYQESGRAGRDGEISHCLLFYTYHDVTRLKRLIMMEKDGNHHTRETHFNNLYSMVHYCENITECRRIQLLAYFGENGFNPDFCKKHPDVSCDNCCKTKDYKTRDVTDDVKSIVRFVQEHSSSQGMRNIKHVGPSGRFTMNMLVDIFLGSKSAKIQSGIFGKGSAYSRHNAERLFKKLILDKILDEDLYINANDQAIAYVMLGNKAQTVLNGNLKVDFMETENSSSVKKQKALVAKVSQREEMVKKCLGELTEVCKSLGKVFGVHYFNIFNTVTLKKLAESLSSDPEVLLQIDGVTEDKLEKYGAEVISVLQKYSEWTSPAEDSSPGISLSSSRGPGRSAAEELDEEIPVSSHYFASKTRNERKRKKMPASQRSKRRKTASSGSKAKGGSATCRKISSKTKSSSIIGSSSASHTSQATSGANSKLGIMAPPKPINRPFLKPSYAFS
Chain of Ferritin light chain (Equus caballus) (P02791 2-175 limits assumed): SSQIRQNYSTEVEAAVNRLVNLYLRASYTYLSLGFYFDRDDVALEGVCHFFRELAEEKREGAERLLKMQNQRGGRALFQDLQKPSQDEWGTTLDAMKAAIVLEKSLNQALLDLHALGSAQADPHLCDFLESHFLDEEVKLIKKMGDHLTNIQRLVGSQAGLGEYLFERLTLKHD
Chain of Thyrotropin receptor (Homo sapiens) (P16473 whole entry, looked up): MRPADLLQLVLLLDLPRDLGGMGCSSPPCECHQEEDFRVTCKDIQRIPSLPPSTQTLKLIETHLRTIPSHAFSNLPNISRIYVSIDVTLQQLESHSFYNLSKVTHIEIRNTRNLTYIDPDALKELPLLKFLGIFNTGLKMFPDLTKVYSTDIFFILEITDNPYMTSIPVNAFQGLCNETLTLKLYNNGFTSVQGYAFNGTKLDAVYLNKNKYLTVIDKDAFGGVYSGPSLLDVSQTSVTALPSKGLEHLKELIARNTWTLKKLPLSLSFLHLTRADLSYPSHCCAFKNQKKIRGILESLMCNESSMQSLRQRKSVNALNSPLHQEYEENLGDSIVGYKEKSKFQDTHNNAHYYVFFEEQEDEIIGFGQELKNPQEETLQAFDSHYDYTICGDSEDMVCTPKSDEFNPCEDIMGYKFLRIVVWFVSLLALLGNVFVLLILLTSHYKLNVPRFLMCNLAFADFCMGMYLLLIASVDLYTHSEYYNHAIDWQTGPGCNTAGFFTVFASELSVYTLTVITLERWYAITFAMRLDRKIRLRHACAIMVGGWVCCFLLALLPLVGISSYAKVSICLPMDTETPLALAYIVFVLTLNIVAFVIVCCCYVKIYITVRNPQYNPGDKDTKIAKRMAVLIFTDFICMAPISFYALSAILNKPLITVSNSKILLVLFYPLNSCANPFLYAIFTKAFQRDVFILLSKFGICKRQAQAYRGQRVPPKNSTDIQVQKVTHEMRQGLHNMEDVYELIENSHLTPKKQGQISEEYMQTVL

`CN1CCN(CC/C=C2/c3ccccc3Sc3ccc(S(=O)(=O)N(C)C)cc32)CC1`: the result in experiment [1], in [7], in [8], in [9], in experiment [12] and in [13] was inactive. Also, the Potency in [2] was 7.08 µM (active); in experiment [3], 11.2 µM (active); in experiment [4] it was 10 µM (active); in experiment [6], 5.01 µM (active). Besides, the Potency entry in [5], in experiment [10], in experiment [11] and in experiment [14] was “inactive” in each case.
